Laboratory results from the supplement of paper PMC7411054.

Legend:
Experiment in all cases: phenotypically active (imaging signature differs from DMSO and reproducible) at any of 0.3-9 uM (binary (1 = active, 0 = inactive)); higher = active
Conditions in all cases: treatment time: 24 h
A549-ACTB-RAB5A = system: A549-ACTB-RAB5A
Method in brief: (§1)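 The reporter lines, fifteen in total and built by gene editing in A549, HepG2 and WPMY1 cells, used BFP for segmentation alongside GFP and RFP/FusionRed markers. Each was treated at 0.3, 1, 3 or 9 µM for 24 h in four wells and then imaged live, with live-cell features normalised to solvent control wells. Deviation meant ≥3 of 4 wells beyond the 95th percentile of control Euclidean distances; reproducibility meant a median replicate Pearson correlation above the 95th percentile of non-replicates. Only conditions meeting both were scored as phenotypically active.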

A549-CANX-COX4 = system: A549-CANX-COX4
Method in brief: as §1

A549-GM130-SQSTM1 = system: A549-GM130-SQSTM1
Method in brief: as §1

A549-TP53BP1-CLTA = system: A549-TP53BP1-CLTA
Method in brief: as §1

A549-TUBA1B-RELA = system: A549-TUBA1B-RELA
Method in brief: as §1

HepG2-ACTB-RAB5A = system: HepG2-ACTB-RAB5A
Method in brief: as §1

HepG2-CANX-COX4 = system: HepG2-CANX-COX4
Method in brief: as §1

HepG2-GM130-SQSTM1 = system: HepG2-GM130-SQSTM1
Method in brief: as §1

HepG2-TP53BP1-CLTA = system: HepG2-TP53BP1-CLTA
Method in brief: as §1

HepG2-TUBA1B-RELA = system: HepG2-TUBA1B-RELA
Method in brief: as §1

WPMY1-ACTB-RAB5A = system: WPMY1-ACTB-RAB5A
Method in brief: as §1

WPMY1-CANX-COX4 = system: WPMY1-CANX-COX4
Method in brief: as §1

WPMY1-GM130-SQSTM1 = system: WPMY1-GM130-SQSTM1
Method in brief: as §1

WPMY1-TP53BP1-CLTA = system: WPMY1-TP53BP1-CLTA
Method in brief: as §1

WPMY1-TUBA1B-RELA = system: WPMY1-TUBA1B-RELA
Method in brief: as §1

Measured: phenotypically active

CC(C)c1ccc(CC(=O)N2CCC[C@@H](c3cccc(OC(C)(C)C(=O)O)c3)C2)cc1
inactive: A549-ACTB-RAB5A 0 | A549-CANX-COX4 0 | A549-GM130-SQSTM1 0 | A549-TP53BP1-CLTA 0 | A549-TUBA1B-RELA 0 | HepG2-ACTB-RAB5A 0 | HepG2-CANX-COX4 0 | HepG2-GM130-SQSTM1 0 | HepG2-TP53BP1-CLTA 0 | HepG2-TUBA1B-RELA 0 | WPMY1-ACTB-RAB5A 0 | WPMY1-CANX-COX4 0 | WPMY1-GM130-SQSTM1 0 | WPMY1-TP53BP1-CLTA 0 | WPMY1-TUBA1B-RELA 0

Cc1ccc(-c2c(-c3nn(C)c4ncnc(N5CC[C@H](N6CCCCC6)C5)c34)cnn2C)cc1
inactive: A549-ACTB-RAB5A 0 | A549-CANX-COX4 0 | A549-GM130-SQSTM1 0 | A549-TP53BP1-CLTA 0 | A549-TUBA1B-RELA 0 | HepG2-ACTB-RAB5A 0 | HepG2-CANX-COX4 0 | HepG2-GM130-SQSTM1 0 | HepG2-TP53BP1-CLTA 0 | HepG2-TUBA1B-RELA 0 | WPMY1-ACTB-RAB5A 0 | WPMY1-CANX-COX4 0 | WPMY1-GM130-SQSTM1 0 | WPMY1-TP53BP1-CLTA 0 | WPMY1-TUBA1B-RELA 0

CC(=O)Oc1ccccc1C(=O)O [aspirin]
inactive: A549-ACTB-RAB5A 0 | A549-CANX-COX4 0 | A549-GM130-SQSTM1 0 | A549-TP53BP1-CLTA 0 | A549-TUBA1B-RELA 0 | HepG2-ACTB-RAB5A 0 | HepG2-CANX-COX4 0 | HepG2-GM130-SQSTM1 0 | HepG2-TP53BP1-CLTA 0 | HepG2-TUBA1B-RELA 0 | WPMY1-ACTB-RAB5A 0 | WPMY1-CANX-COX4 0 | WPMY1-GM130-SQSTM1 0 | WPMY1-TP53BP1-CLTA 0 | WPMY1-TUBA1B-RELA 0

O=C(O)c1cccc(C(=O)O)n1 [2,6-Pyridinedicarboxylic Acid]
inactive: A549-ACTB-RAB5A 0 | A549-CANX-COX4 0 | A549-GM130-SQSTM1 0 | A549-TP53BP1-CLTA 0 | A549-TUBA1B-RELA 0 | HepG2-ACTB-RAB5A 0 | HepG2-CANX-COX4 0 | HepG2-GM130-SQSTM1 0 | HepG2-TP53BP1-CLTA 0 | HepG2-TUBA1B-RELA 0 | WPMY1-ACTB-RAB5A 0 | WPMY1-CANX-COX4 0 | WPMY1-GM130-SQSTM1 0 | WPMY1-TP53BP1-CLTA 0 | WPMY1-TUBA1B-RELA 0

O=NN(CCCl)C(=O)NCCCl [carmustine]
inactive: A549-ACTB-RAB5A 0 | A549-CANX-COX4 0 | A549-GM130-SQSTM1 0 | A549-TP53BP1-CLTA 0 | A549-TUBA1B-RELA 0 | HepG2-ACTB-RAB5A 0 | HepG2-CANX-COX4 0 | HepG2-GM130-SQSTM1 0 | HepG2-TP53BP1-CLTA 0 | HepG2-TUBA1B-RELA 0 | WPMY1-ACTB-RAB5A 0 | WPMY1-CANX-COX4 0 | WPMY1-GM130-SQSTM1 0 | WPMY1-TP53BP1-CLTA 0 | WPMY1-TUBA1B-RELA 0

C[C@@H](CO)CCC[C@@H](C)[C@H]1CC[C@H]2[C@@H]3CC=C4C[C@@H](O)CC[C@]4(C)[C@H]3CC[C@]12C [27-Hydroxycholesterol]
inactive: A549-ACTB-RAB5A 0 | A549-CANX-COX4 0 | A549-GM130-SQSTM1 0 | A549-TP53BP1-CLTA 0 | A549-TUBA1B-RELA 0 | HepG2-ACTB-RAB5A 0 | HepG2-CANX-COX4 0 | HepG2-GM130-SQSTM1 0 | HepG2-TP53BP1-CLTA 0 | HepG2-TUBA1B-RELA 0 | WPMY1-ACTB-RAB5A 0 | WPMY1-CANX-COX4 0 | WPMY1-GM130-SQSTM1 0 | WPMY1-TP53BP1-CLTA 0 | WPMY1-TUBA1B-RELA 0

CCO[C@@H](Cc1ccc(OCCc2ccc(OS(C)(=O)=O)cc2)cc1)C(=O)O [Tesaglitazar]
inactive: A549-ACTB-RAB5A 0 | A549-CANX-COX4 0 | A549-GM130-SQSTM1 0 | A549-TP53BP1-CLTA 0 | A549-TUBA1B-RELA 0 | HepG2-ACTB-RAB5A 0 | HepG2-CANX-COX4 0 | HepG2-GM130-SQSTM1 0 | HepG2-TP53BP1-CLTA 0 | HepG2-TUBA1B-RELA 0 | WPMY1-ACTB-RAB5A 0 | WPMY1-CANX-COX4 0 | WPMY1-GM130-SQSTM1 0 | WPMY1-TP53BP1-CLTA 0 | WPMY1-TUBA1B-RELA 0

CCOC(=O)C(C)(C)Oc1ccc(Cl)cc1 [Clofibrate]
inactive: A549-ACTB-RAB5A 0 | A549-CANX-COX4 0 | A549-GM130-SQSTM1 0 | A549-TP53BP1-CLTA 0 | A549-TUBA1B-RELA 0 | HepG2-ACTB-RAB5A 0 | HepG2-CANX-COX4 0 | HepG2-GM130-SQSTM1 0 | HepG2-TP53BP1-CLTA 0 | HepG2-TUBA1B-RELA 0 | WPMY1-ACTB-RAB5A 0 | WPMY1-CANX-COX4 0 | WPMY1-GM130-SQSTM1 0 | WPMY1-TP53BP1-CLTA 0 | WPMY1-TUBA1B-RELA 0

C[C@]1(OC(=O)/C=C/c2ccccc2)C[C@@H](O)[C@]2(O)C=CO[C@@H](O[C@@H]3O[C@H](CO)[C@@H](O)[C@H](O)[C@H]3O)[C@@H]21 [Harpagoside]
inactive: A549-ACTB-RAB5A 0 | A549-CANX-COX4 0 | A549-GM130-SQSTM1 0 | A549-TP53BP1-CLTA 0 | A549-TUBA1B-RELA 0 | HepG2-ACTB-RAB5A 0 | HepG2-CANX-COX4 0 | HepG2-GM130-SQSTM1 0 | HepG2-TP53BP1-CLTA 0 | HepG2-TUBA1B-RELA 0 | WPMY1-ACTB-RAB5A 0 | WPMY1-CANX-COX4 0 | WPMY1-GM130-SQSTM1 0 | WPMY1-TP53BP1-CLTA 0 | WPMY1-TUBA1B-RELA 0

Nc1ncnc2c1ncn2[C@@H]1O[C@H](CO)C[C@H]1O [Cordycepin]
inactive: A549-ACTB-RAB5A 0 | A549-CANX-COX4 0 | A549-GM130-SQSTM1 0 | A549-TP53BP1-CLTA 0 | A549-TUBA1B-RELA 0 | HepG2-ACTB-RAB5A 0 | HepG2-CANX-COX4 0 | HepG2-GM130-SQSTM1 0 | HepG2-TP53BP1-CLTA 0 | HepG2-TUBA1B-RELA 0 | WPMY1-ACTB-RAB5A 0 | WPMY1-CANX-COX4 0 | WPMY1-GM130-SQSTM1 0 | WPMY1-TP53BP1-CLTA 0 | WPMY1-TUBA1B-RELA 0

NS(=O)(=O)c1cc(C2(O)NC(=O)c3ccccc32)ccc1Cl (stereo not given) [chlorthalidone]
inactive: A549-ACTB-RAB5A 0 | A549-CANX-COX4 0 | A549-GM130-SQSTM1 0 | A549-TP53BP1-CLTA 0 | A549-TUBA1B-RELA 0 | HepG2-ACTB-RAB5A 0 | HepG2-CANX-COX4 0 | HepG2-GM130-SQSTM1 0 | HepG2-TP53BP1-CLTA 0 | HepG2-TUBA1B-RELA 0 | WPMY1-ACTB-RAB5A 0 | WPMY1-CANX-COX4 0 | WPMY1-GM130-SQSTM1 0 | WPMY1-TP53BP1-CLTA 0 | WPMY1-TUBA1B-RELA 0
